Results published in PubChem BioAssay (NCI).
About 83,000 compounds went through this panel and 20% of them were active in at least one assay; those are over-represented in the sample as a whole.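 Interpretation: 100, growth as untreated; towards 0, rising growth inhibition; 0, no net growth; 0 to -100, cell death. Compounds scoring below 10 were considered active.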 Activity calls are given as the source filed them.

Test system: U251 CNS
Assay: NCI-60 one-dose screen, 48 h (100 = growth as untreated, 0 = no growth, -100 = all killed)
Conditions: 10 µM unless noted

Compound	growth
Cc1ccc2sc3c(NCCCNCCO)nc4ccccc4c3c(=O)c2c1	-39.5% (active)
NCCOc1ncccc1/C=C1\c2ccccc2-c2ccc(F)cc21	8.04% (active)
CNCCNc1nc2ccccc2c2c(=O)c3cc(OC)ccc3sc12	-19.6% (active)
CC(C)c1ccc(S(=O)(=O)NC(=O)NC2CCCC2)cc1	101% (inactive)
COc1cc(/C=C2\CN(C)C/C(=C\c3cc(CN4CCCC4)c(O)c(OC)c3)C2=O)cc(CN2CCCC2)c1O	25.8% (inactive)
Nc1ccccc1-c1ccc(-c2ccc(Cl)cc2)c2c1[nH]c1ccccc12	70.6% (inactive)
O=C(Cn1cc(COc2ncnc3c2cnn3-c2ccccc2)nn1)Nc1ccccn1	95.7% (inactive)
NCCOc1ccccc1/C=C1\c2ccccc2-c2ccc([N+](=O)[O-])cc21	-74.1% (active)
COc1cc(/C(C#N)=C/c2nc3c(N4CCOCC4)nc(Cl)nc3n2C)cc(OC)c1OC	8.74% (active)
Cc1ccc2cccc(Oc3ccc(Nc4ncnc5onc(-c6ccccc6)c45)cc3)c2n1	70% (inactive)
COC(=O)/C(CCC=C(C)C)=C1\[C@@H](OC(C)=O)C[C@@]2(C)[C@H]1C[C@@H](O)[C@H]1[C@@]3(C)CC[C@H](NCc4ccccc4)[C@@H](C)[C@@H]3CC[C@@]12C	49.2% (inactive)
COc1cc(/C=C/C(=O)c2ccc(Cl)cc2)cc(CN2CCCCC2)c1O	74.6% (inactive)
O=C(/C=C/c1ccc(Cl)cc1)c1ccc(Nc2nc(NCCO)nc(Nc3ccc(Cl)cc3)n2)cc1	21.8% (inactive)
CN1CCN(Cc2ccc(NC(=O)c3[nH]ncc3Nc3cc(OC4CCCC4)ncn3)cc2)CC1	41.1% (inactive)
Cn1c(/C=C(\C#N)c2ccccc2)nc2c(N3CCOCC3)nc(Cl)nc21	3.21% (active)
CCN1C(=O)N(CC)C2Nn3c(s/c(=C\c4ccccc4F)c3=O)=NC21 (centres undefined)	26.1% (inactive)
Cc1ccccc1CNC(=O)C1CN(c2ccc(Cl)cc2)N(c2ccc(Cl)cc2)C1=O (centres undefined)	89.7% (inactive)
CCCCC1CCc2cccc3c(SCC(=O)N(C)c4ccc(Cl)cc4)cc[n+]1c23 (centres undefined)	108% (inactive)
Clc1ccc(Oc2ccc(Nc3ncnc4onc(-c5ccccc5)c34)cc2)c(Cl)c1	102% (inactive)
O=C(O)c1cn(C2CC2)c2cc(N3CCN(C(=O)C[n+]4ccccc4)CC3)c(F)cc2c1=O	92.4% (inactive)

Compound	growth
O=C(CSc1nc2ccccc2c(=O)n1-c1ccccc1)Nc1ccc(C(=O)/C=C/c2ccc(Cl)cc2)cc1	106% (inactive)
Cc1nc(Nc2cn[nH]c2C(=O)Nc2ccc(CN3CCN(C)CC3)cc2)c2ccsc2n1	92.8% (inactive)
CN1C(=O)N(C)C2Nn3c(s/c(=C4\C(=O)N(CCc5ccccc5)c5ccccc54)c3=O)=NC21 (centres undefined)	77.8% (inactive)
O=C(/C=C/c1ccc(C(F)(F)F)cc1)c1ccc(Nc2nc(NCCO)nc(N3CCOCC3)n2)cc1	-51.3% (active)
COc1cc(/C=C/C(=O)c2ccc(Nc3nc(NCCO)nc(N4CCOCC4)n3)cc2)cc(OC)c1OC	14.6% (inactive)
COc1cc(/C=C2\CN(S(=O)(=O)c3ccccc3)C/C(=C\c3cc(CN4CCCC4)c(O)c(OC)c3)C2=O)cc(CN2CCCC2)c1O	-21.7% (active)
O=c1c2cc(F)ccc2sc2c(Nc3ccncc3)nc3ccccc3c12	-33% (active)
O=c1c2cc(F)ccc2sc2c(NCCN3CCCC3)nc3ccccc3c12	35.7% (inactive)
CNC(=O)c1cc(Oc2ccc(CC(=O)Nc3cc(C(C)(C)C)cn3C)cc2)ccn1	88.6% (inactive)
COc1cc2nc(NC3CCCC3)nc(NC3CCN(C(C)C)CC3)c2cc1OC	45% (inactive)
O=C(NCc1ccco1)C1CN(c2ccc(Cl)cc2)N(c2ccc(Cl)cc2)C1=O (centres undefined)	33.9% (inactive)
COc1cccc2cc(N(C)c3nc(C)nc4ccsc34)ccc12	11.7% (inactive)
CN1C(=O)N(C)C2(c3ccccc3)OC(=S)NC12c1ccccc1 (centres undefined)	98.7% (inactive)
Nc1nc(-c2cnccn2)nn1-c1nc2ccccc2s1	93.5% (inactive)
COc1ccc(N)c(-c2cc3c(c4c2[nH]c2ccc(OC)cc24)CCCC3)c1	74.3% (inactive)
COc1cccc(/C(C#N)=C/c2nc3c(N4CCOCC4)nc(Cl)nc3n2C)c1	-15.1% (active)
O=c1c(-c2nc3ccccc3[nH]2)cc2ccccc2n1Cc1cn(Cc2ccc(N3CCOCC3)cc2)nn1	64.3% (inactive)
Cn1c2c(c(=O)[nH]c1=O)NC1=C(C(=O)c3ccccc31)C1(C=C(O)c3ccccc31)N2 (centres undefined)	103% (inactive)
COC(=O)/C(CCC=C(C)C)=C1\[C@@H](OC(C)=O)C[C@@]2(C)[C@H]1C[C@@H](O)[C@H]1[C@@]3(C)CC[C@H](NCCCNCCCCNCCCN)[C@@H](C)[C@@H]3CC[C@@]12C	71.5% (inactive)
